The list is not random: actives were taken first. Their share in the collection is about 2.3%.
ID4 SMM – binders of human ID4 protein. P47928. small molecule microarray, Flag-ID4 binding, fluorescence F/B. calls only. 31,000 compounds, 1.2% hits. AID 624137; call rule not given here;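 also: a binder raises fluorescence above local background on the spot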
Target sequence (P47928 whole entry, looked up): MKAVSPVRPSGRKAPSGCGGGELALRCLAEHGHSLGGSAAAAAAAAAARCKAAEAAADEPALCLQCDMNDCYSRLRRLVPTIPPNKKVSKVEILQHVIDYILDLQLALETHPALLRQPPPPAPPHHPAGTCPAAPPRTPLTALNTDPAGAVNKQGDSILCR
mut p53 react – restores mutant p53 pathway signaling in SW480 cells | AID 624151 | 28,000 compounds, 1.5% hits | SW480 PUMA-promoter luciferase, p53 mutant reactivation | activation, % at 9.98 µM; in the data active = activation above about 52%; inconclusive = no clear call, values can overlap the other calls
Starred values were filed as active, the others as inactive; i = inactive; u = inconclusive; x = no result given; + = active, no number.

SMILES	ID4 SMM	mut p53 react
CC(=O)Nc1ccc(NC(=O)CCCN2C(=O)c3ccccc3C2=O)cc1	i	3
CC(=O)Nc1ccc(C(=O)CSc2nnc(-c3cccc(Br)c3)o2)cc1	i	5
O=C1CC(c2ccc(O)cc2)Oc2ccccc21 (stereo unspecified)	i	39
Cc1c(C(=O)Nc2nnc(SC/C=C/c3ccccc3)s2)oc2ccccc12	i	54*
C[C@@H]1CN([C@@H](C)CO)C(=O)CCCn2cc(nn2)CO[C@H]1CN(C)C(=O)c1ccc(N2CCN(C)CC2)cc1	+	0
Cc1ccc2ccc(C(Nc3ccccn3)c3cccc([N+](=O)[O-])c3)c(O)c2n1 (stereo unspecified)	i	-11
COC(=O)c1ccc(NC(=O)CSc2nnc(-c3cccs3)n2-c2ccc(OC)cc2)cc1	i	-37
Cc1[nH]c2ccccc2c1C(=O)CSc1nnc(N)s1	i	1
COc1ccccc1NC(=O)COc1ccc(C(=O)O)cc1OC	i	-13
CCc1ccccc1OCC(=O)Nc1sc2c(c1C(N)=O)CCCC2	i	15
CCc1cc(C(=O)OC)c(NC(=O)c2cc(-c3cccnc3)nc3ccc(Br)cc23)s1	i	-20
C[C@H](CO)N1C[C@H](C)[C@@H](CN(C)C(=O)Nc2ccccc2F)OCc2cnnn2CCCC1=O	+	11
O=C(O)CCCCCCC(=O)Nc1ccc(C2OC(CSCCO)CC(c3ccccc3)O2)cc1 (stereo unspecified)	+	x
Cc1sc(NC(=O)COc2ccccc2)c(C(N)=O)c1-c1ccccc1	i	-16
COc1ccc(NC(=O)COc2c(Cl)c(C)c(Cl)c(C)c2Cl)c([N+](=O)[O-])c1	i	17
Cc1nn(Cc2cccc(Oc3ccccc3)c2)c(C)c1NC(=O)c1nc2ncccn2n1	i	-9
O=C(O)c1ccccc1Nc1nc(N2CCOCC2)nc(N2CCOCC2)n1	i	56*
CC(Oc1ccccc1F)C(=O)Nc1ccccc1[N+](=O)[O-] (stereo unspecified)	i	57*
CCCNC(=O)N(C)C[C@H]1Oc2ncc(-c3ccc(C(=O)N(C)C)cc3)cc2C(=O)N([C@H](C)CO)C[C@H]1C	+	4
Cc1ccc(NC(=O)CSc2nnc(-c3ccncc3)n2C)c(Br)c1	i	1
Cc1ccccc1NC(=O)c1ccc(C)c(S(=O)(=O)Nc2cc([N+](=O)[O-])ccc2C)c1	+	1
C[C@@H]1CN([C@H](C)CO)C(=O)Cc2cc(NC(=O)Cc3ccccc3)ccc2O[C@@H]1CN(C)C(=O)Nc1ccccc1	i	-1
O=C(COc1ccccc1Cl)Nc1ccc(C(=O)Nc2ccccc2C(=O)O)cc1	i	1
Cc1ccccc1-c1ccc2c(c1)O[C@H](CN(C)C)[C@H](C)CN([C@H](C)CO)S2(=O)=O	i	3
COc1ccc(CCNC(=O)C2OCCc3ccccc32)cc1OC (stereo unspecified)	+	-5
SMILES	ID4 SMM	mut p53 react
C[C@@H]1CN([C@@H](C)CO)C(=O)Cc2cc(NS(=O)(=O)c3ccccc3)ccc2O[C@H]1CN(C)C(=O)Nc1ccccc1	+	6
COCCOC(=O)N1C(=O)[C@@]2(c3cc(C#CC4(O)CCCCCC4)ccc31)[C@H](c1ccc(O)cc1)N1[C@H](c3ccccc3)[C@H](c3ccccc3)OC(=O)[C@H]1[C@@H]2C(N)=O	i	x
CNC[C@@H]1Oc2c(NC(=O)c3cnccn3)cccc2C(=O)N([C@@H](C)CO)C[C@@H]1C	+	6
CCOC(=O)C1CCCCN1Cc1cccc([N+](=O)[O-])c1 (stereo unspecified)	i	9
CC(=O)Nc1ccc(OCC(O)CNC2CCCC2)cc1 (stereo unspecified)	i	-4
Cc1sc2nc(SCCC(=O)NC3CCCCC3)[nH]c(=O)c2c1C	i	0
CC(C)Nc1cccnc1N1CCN(C(=O)c2cc3cc(O)ccc3[nH]2)CC1	i	x
COc1ccccc1C(=O)n1nc(-c2ccccc2)nc1NCc1ccco1	i	23
COc1ccc2c(c1OC)C(=O)OC2[C@H]1c2c(cc3c(c2OC)OCO3)CCN1C (stereo partly specified)	i	x
COc1ccc(-n2c(SCCCN3C(=O)c4cccc5cccc(c45)C3=O)nnc2-c2cccnc2)cc1	i	15
COc1cc(OC)c(NC(=O)CSc2nnc(-c3ccccc3)n2-c2ccccc2)cc1Cl	i	-21
O=[N+]([O-])c1ccccc1OCCCCSc1ncccn1	i	23
CCCc1cc(=O)[nH]c(Nc2nc(C)c3ccc(OC)cc3n2)n1	i	33
O=C(NCc1n[nH]c(=O)c2ccccc12)c1cc2ccccc2oc1=O	i	-4
O=C(COc1ccc([N+](=O)[O-])cc1)Nc1ccc2oc(-c3ccc(Br)cc3)nc2c1	i	15
O=C(NC(Cc1ccc(O)cc1)C(=O)O)c1ccccc1 (stereo unspecified)	+	43
Cn1c(SCc2nc(-c3cccs3)no2)nnc1-c1ccccc1	i	-10
C[C@@H]1CN([C@@H](C)CO)S(=O)(=O)c2ccc(/C=C/c3ccccc3)cc2O[C@H]1CN(C)Cc1ccc(C(=O)O)cc1	+	-5
Cc1cccc(OCC(=O)Nc2ccccc2CO)c1C	i	69*
C[C@@H]1CN([C@H](C)CO)S(=O)(=O)c2ccc(-c3ccc(C(=O)N(C)C)cc3)cc2O[C@@H]1CN(C)Cc1ccc2c(c1)OCO2	+	-15
CC(=O)N(C)C[C@@H]1Oc2cc(-c3ccccc3C)ccc2S(=O)(=O)N([C@H](C)CO)C[C@@H]1C	+	-12
C[C@@H]1CN([C@@H](C)CO)C(=O)c2cc(/C=C/c3ccccc3)cnc2O[C@H]1CN(C)C(=O)Nc1ccccc1F	+	3
C[C@@H]1CCCCO[C@H](CN(C)C)[C@@H](C)CN([C@@H](C)CO)C(=O)c2cc(NC(=O)Nc3ccc4c(c3)OCO4)ccc2O1	i	-10
Cc1cc(C(F)F)n2nc(C(=O)Nc3c(C)nn(Cc4ccc(Cl)cc4)c3C)nc2n1	i	0
C[C@@H]1CN([C@H](C)CO)S(=O)(=O)c2ccc(C3=CCCC3)cc2O[C@H]1CN(C)C(=O)c1cccnc1	x	6
SMILES	ID4 SMM	mut p53 react
COc1ccc(C(=O)n2nc(-c3ccc(Cl)cc3)nc2NCc2ccco2)cc1OC	i	80*
O=C(CSc1nnc(-c2cccnc2)n1-c1ccccc1)N1CCc2ccccc21	i	-10
CNC[C@@H]1Oc2ncc(C3=CCCC3)cc2C(=O)N([C@@H](C)CO)C[C@@H]1C	i	17
N#Cc1c(SCC(=O)Nc2c(Cl)cccc2Cl)nc2c(c1-c1cccnc1)CCC2	i	-5
C[C@@H]1O[C@@H](OC[C@H]2O[C@@H](OCc3ccccc3)[C@H](O)[C@@H](O)[C@@H]2O)[C@H](O)[C@H](O)[C@H]1O	x	6
CCCn1c2ccccc2c2nnc(SCCN3CCCCC3)nc21	+	3
COc1ccccc1-c1cc(=O)c2ccccc2o1	i	138*
Cn1c(SCc2nc(-c3cccs3)no2)nnc1-c1ccco1	+	-11
C[C@H](CO)N1C[C@H](C)[C@H](CN(C)Cc2ccccc2)Oc2cc(/C=C/c3ccccc3)ccc2S1(=O)=O	i	-10
C[C@@H]1CN([C@H](C)CO)C(=O)Cc2cc(NS(=O)(=O)c3ccccc3)ccc2O[C@H]1CN(C)C(=O)Nc1ccccc1	i	11
FC(F)(F)c1ccc2nc(SCc3ccc(Br)cc3)[nH]c2c1	i	0
COc1ccc(NC(=O)N(C)C[C@H]2Oc3cc(-c4ccc(C)cc4)ccc3S(=O)(=O)N([C@@H](C)CO)C[C@H]2C)cc1	i	-13
COc1ccccc1NC(=O)c1c(NC(=O)c2ccco2)sc(C)c1C	i	76*

Source: PubChem (Broad Institute)
